PubChem BioAssay (EPA / NIEHS)
Active and inactive are the calls of the source. How the source made its calls: active means hit-call score of the fitted dose curve at least 0.9, where 1 is the maximum; inactive means score below 0.9.

What was measured:
[1] = BSK_BT_PBMCCytotoxicity: PBMC Cytotoxicity Assessment in the BioMAP Diversity Plus: BT Assay (AID 2284225); details: primary human B cells with PBMC;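 further: PBMC viability measured by Alamar Blue dye reduction fluorescence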
In short: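 75,000 cells/well; cpd 1 h → SEB + TSST-1 (20 ng/mL final each) → 90 h → Alamar Blue 6 h → fluor. 546/580 nm. DMSO = neg. control/baseline.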

[2] = read-out: Secreted IgG (sIgG), gene 3500; test: BSK_BT_sIgG: BioMAP Diversity Plus: BT Assay for Secreted IgG (sIgG) Biomarker Activity (AID 2284226); details: primary human B cells with PBMC
In short: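 Secreted IgG from a human primary B cell–PBMC co-culture was measured by ELISA 24 hours after dosing, with DMSO defining baseline activity.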

SMILES | outcome [1] | outcome [2] | AC50 [2] | AC50 [1]
CN(C(=O)C(F)(F)C(F)(F)C(F)(F)F)[Si](C)(C)C | inactive | inactive | – | –
CCN(CC)c1ccc(C=O)c(O)c1 | inactive | – | 20 µM (active) | –
O=C1c2c(O)ccc(Nc3ccc(CCO)cc3)c2C(=O)c2c([N+](=O)[O-])ccc(O)c21 | – | – | 29.9 µM (active) | 20 µM (active)
O=C1C=CC(=O)N1c1ccc(Cc2ccc(N3C(=O)C=CC3=O)cc2)cc1 | – | – | 2.18 µM (active) | 4.43 µM (active)
Cc1cc(C)c(O)c(C(C)(C)C)c1 | inactive | inactive | – | –
Cc1ccc(O)c(-n2nc3ccccc3n2)c1 | inactive | inactive | – | –
Cc1cnccn1 | inactive | – | 5.22 µM (active) | –
O=C=Nc1cccc2c(N=C=O)cccc12 | inactive | – | 12 µM (active) | –
